Shown are actives, neighbours in structure and some others; about 4.8% of the full set was active somewhere.
DAX1 inh-1 – DAX1 (NR0B1) inhibition, primary screen | inhibition, % at 6.8 µM | hit rate 1.1% among 370,000 | HEK293T StAR-luciferase reporter, SF-1/DAX-1 repression relief;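 active means inhibition above the mean over all tested compounds plus 3 SD, cut at about 3.6% in these data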;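 further: 0% = DAX-1 cells with DMSO and 100% = cells lacking DAX-1 with DMSO; higher inhibition means more luminescence from relief of DAX-1 repression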
hcDAF-12 act – H. contortus DAF-12 activation, primary screen; AID 652067; activation, % at 6.8 µM; HEK293 hcDAF-12 lit1-tk-luc reporter, luminescence; 0% DMSO, 100% Δ7-dafachronic acid; hit rate 1.4% among 370,000;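 active means activation above the mean of all tested compounds plus 3 SD, cut at about 5.5% in these data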;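 further: 100% = response to 3 µM Δ7-dafachronic acid high control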
ssDAF-12 act – activates DAF-12 receptor from parasite S. stercoralis; HEK293 ssDAF-12/GRIP1 lit1-tk-luc reporter, luminescence; % of 3 µM dafachronic acid response; activation, % at 6.8 µM; hit rate 1% among 370,000;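 active means activation above the mean over all tested compounds plus 3 SD, cut at about 0.9% in these data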;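 further: 0% = DMSO-only wells and 100% = 3 µM delta7-dafachronic acid wells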
DAX1 inh-2 – inhibits human nuclear receptor DAX1 | hit rate 0.99% among 340,000 | HEK293 Gal4-DAX1 luciferase reporter, luminescence | AID 504766 | P51843 | inhibition, % at 6.75 µM;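 active means inhibition above the mean over all tested compounds plus 3 SD, cut at about 4.2% in these data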;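 further: 0% = DAX1-transfected cells with DMSO and 100% = empty-vector control cells with DMSO; inhibition shows as a rise in luminescence from relieved DAX1 repression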
Target sequence (P51843 207-470 limits assumed): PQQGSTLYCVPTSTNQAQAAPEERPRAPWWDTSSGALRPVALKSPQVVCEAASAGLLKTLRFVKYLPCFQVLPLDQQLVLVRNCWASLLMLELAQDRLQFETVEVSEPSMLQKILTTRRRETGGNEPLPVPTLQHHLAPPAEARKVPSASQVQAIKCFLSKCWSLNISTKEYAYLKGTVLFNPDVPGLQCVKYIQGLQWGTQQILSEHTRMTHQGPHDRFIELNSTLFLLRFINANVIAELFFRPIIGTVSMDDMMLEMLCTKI
SMARCA2 act – increases SMARCA2 function in MMTV reporter cells; MG213 cells, MMTV-luciferase reporter, dexamethasone, overnight; activation, % at 9.1 µM; hit rate 1% among 370,000; AID 652017; in the data active means activation above about 7.8%;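 further: 0% = vehicle wells and 100% = reference activator wells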
hgDAF12 agonist – agonists of H. glycines DAF-12 nuclear receptor; activation, % at 6.8 µM; HEK293 GAL4-hgDAF12 UAS-luciferase reporter, agonist luminescence; normalized to butyrate control; hit rate 1.8% among 370,000;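 active means activation above a cutoff set at the mean of all screened compounds plus 3 SD, cut at about 10% in these data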;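 further: 0% = DMSO wells and 100% = sodium butyrate wells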
The depositor's hits bear a star; nt = no result given.

SMILES	DAX1 inh-1	hcDAF-12 act	ssDAF-12 act	DAX1 inh-2	SMARCA2 act	hgDAF12 agonist
CCCC(CCC)C(=O)Nc1ccncc1	-1	-2	-1	-1	-2	-1
COc1ccc(OCC(=O)N2CCc3ccccc32)c([N+](=O)[O-])c1	4	5.6*	0	2	8	5
O=C(CSc1ccccn1)c1ccc(F)cc1	1	0	-1	1	2	1
Cc1c(C#N)c(O)n(CCO)c(=O)c1N=Nc1ccccc1	-1	-1	-2	4.4*	1	-4
Cc1cccc(C2Nc3cccc4cccc(c34)N2)c1	0	5.7*	1.2*	1	-1	-1
CCN1CCN(c2ncnc3c2cnn3-c2ccccc2)CC1	3	-1	-1	3	3	7
COc1ccc(N=C2C(=Nc3ccc(OC)cc3)N(c3ccc(N(C)C)cc3)C(=S)N2c2ccc(OC)cc2)cc1	0	-1	-2	-2	2	1
Nn1c(SCc2cccc(F)c2)nnc1-c1cccnc1	0	-1	1.1*	5.7*	1	2
O=C(CN1C(=O)NC2(CCCCCCC2)C1=O)Nc1c(Cl)cccc1Cl	-1	-1	0	0	1	-2
c1cc(-c2cccs2)nc(-c2cccs2)c1	0	-2	0	2	0	-3
C=CCN1C(=O)CSC1=Nc1ccc(O)cc1	-2	-2	-2	-2	5	-2
CCOc1ccc(NC(=O)c2ccc(OC)cc2)cc1	1	0	-1	-1	0	13*
O=S1(=O)CC(N2CCCCC2)CN1Cc1cn(Cc2ccc(Cl)cc2)nn1 (configuration not stated)	0	1	0	nt	-4	-3
COc1ccc(/C=C2\SC(=S)N(N3C(=O)CCC3=O)C2=O)cc1O	0	-1	0	4.4*	-4	-2
CC(=O)c1ccc(OCc2cc(C(=O)N3CCN4CCCC4C3)no2)cc1 (configuration not stated)	-1	0	-1	0	-2	-4
COc1cc(OC)cc(C(=O)N[C@H](C(=O)OCC(N)=O)C(C)C)c1	0	0	-1	2	1	1
COc1ccccc1-c1nnc(SCC(=O)Nc2cccnc2Cl)n1C	1	4	0.9*	0	1	0
CC(=O)c1ccc(-c2nc3ccccc3n2C)o1	1	5	0	0	2	11*
O=C(CN1C(=O)COc2ccc(S(=O)(=O)N3CCCCC3)cc21)NCc1ccc(Cl)cc1	0	-3	-1	-1	-1	0
Cc1cc(=S)c2ccccc2[nH]1	-1	0	1.3*	0	-1	-2
Cc1cc(NC(=O)CCCN2C(=O)/C(=C/c3cccs3)SC2=S)no1	0	-2	1	0	-2	-2
Cc1ccc(C)c(NC2CCCCC2NS(=O)(=O)c2ccccc2)c1 (configuration not stated)	4.2*	-1	-1	0	-2	-1
O=C(Cc1ccc(Cl)cc1)Oc1cccc2cccnc12	nt	nt	nt	3	nt	nt
CC(=O)N1CCN=C1SCc1ccccc1Cl	0	-2	-1	5.0*	2	0
Cc1occc1C(=O)N/N=C/c1ccccn1	2	1	1	1	1	11*
COc1ccc(N2CCN(C3CCCN(S(=O)(=O)c4ccccc4)C3)CC2)cc1 (configuration not stated)	-1	-1	-1	0	1	-3
CS(=O)(=O)N(CC(=O)Nc1ccccc1-c1ccccc1)c1ccc(F)cc1	-1	-1	-2	-2	0	-3
